V-ATPase pH – regulators of yeast V-ATPase proton transport | AID 504577 | S. cerevisiae, pHLuorin cytosolic pH fluorescence | 350,000 tested, 0.37% active | response, % at 10 µM; in the data active means response mostly above about 7.3%, no sharp cut-off; inactive means mostly below about 5.4%; further: actives read high
NPR2 activator – GC-B (human) receptor activation; P20594; HEK293-GC-B cells, CNP EC30, cGMP TR-FRET; 0% at EC30 CNP, 100% saturating CNP; activation, % at 10 µM; 370,000 tested, 0.11% active;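 active means activation at 10 µM reaching about 35% in either raw or pattern-adjusted values, limit read from the data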
Efflux pump mplx – blocks antifungal efflux pumps in multiplex yeast assay | S. cerevisiae Candida pump triplex, Nile Red efflux | inhibition, % at 10 µM | 330,000 tested, 0.44% active | AID 485275;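 active means plate passing quality check with inhibition over a set limit, or well fluorescence over plate mean plus 4 SD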;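 further: Nile Red retained in pooled yeast measured as flow cytometry median fluorescence; 0% = buffer negative control and 100% = Enniatin B positive control; higher means more Nile Red kept so more efflux inhibition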
Rce1 inhib – blocks yeast Ras-converting enzyme; Q03530; AID 2563; yeast membranes, quenched prenylated peptide cleavage fluorescence; 290,000 tested, 0.27% active; calls only;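 active means fall in fluorescence gain of 50% or more versus controls, with final raw signal at or below 3038400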;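 further: plate controls were neutral control wells for no effect and wells lacking membranes for full effect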
Target sequence (Q03530 whole entry, looked up): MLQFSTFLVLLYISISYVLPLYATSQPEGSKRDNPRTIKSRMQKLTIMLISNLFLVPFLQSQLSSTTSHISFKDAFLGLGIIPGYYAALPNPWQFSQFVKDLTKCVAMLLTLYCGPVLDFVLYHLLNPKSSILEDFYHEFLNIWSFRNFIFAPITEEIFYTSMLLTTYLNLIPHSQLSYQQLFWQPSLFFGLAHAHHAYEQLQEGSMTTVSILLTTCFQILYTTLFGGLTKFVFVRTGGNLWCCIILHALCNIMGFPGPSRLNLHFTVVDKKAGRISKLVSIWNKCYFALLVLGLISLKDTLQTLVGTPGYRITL
GC-A act – GC-A (human) enzyme activation; HEK293 GC-A cells, cGMP TR-FRET, EC30 ANP; 0% at EC30 ANP, 100% saturating ANP; P16066; 370,000 tested, 0.14% active; activation, % at 10 µM; AID 1671463; in the data active means activation above about 40%
NSD2 inh – inhibitors of human histone methyltransferase NSD2. O96028. NSD2 peptide methylation, AlphaScreen, 120 min. inhibition, % at 12.5 µM. 310,000 tested, 0.54% active. AID 743445; in the data active means inhibition above about 50%
Yeast cmpd fluor – compound fluorescence in yeast efflux pump counter-screen. fluorescence ratio to DMSO, % at 10 µM. S. cerevisiae AD/pABC3, flow cytometry. 1,700 tested, 4% active. shares compounds with Efflux pump mplx;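 active means fluorescence ratio to DMSO above its plate's cutoff, the plate mean ratio plus 5 SD, cut at about 210% in these data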;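 further: unstained yeast with no Nile Red so the signal is compound autofluorescence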
CaMdr1 efflux inh – inhibitors of Candida albicans Mdr1 efflux pump; AID 588518; S. cerevisiae AD/CaMDR1, Nile Red efflux, flow cytometry; shares compounds with Efflux pump mplx; inhibition, % at 10 µM; 1,700 tested, 1% active; in the data active means inhibition above about 26%;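 further: 0% = DMSO vehicle and 100% = reference inhibitor; higher means more Nile Red retained so more efflux inhibition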
CaCdr2 efflux inh – Candida Cdr2 efflux pump inhibition | shares compounds with Efflux pump mplx | S. cerevisiae AD/CaCDR2, Nile Red retention, flow cytometry | Nile Red retention ratio vs DMSO, % at 10 µM | 1,700 tested, 4% active | AID 588520; in the data active means Nile Red retention ratio vs DMSO above about 190%;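 further: higher ratio means more blocking of Cdr2 efflux of the dye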
Cdr1 pump inh – blocks the Candida albicans Cdr1 efflux pump in yeast. AID 588522. S. cerevisiae AD/CaCDR1, Nile Red efflux, flow cytometry. 1,700 tested, 1% active. shares compounds with Efflux pump mplx. inhibition, % at 10 µM;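 active means inhibition above the screen-wide mean plus twice its standard deviation, cut at about 32% in these data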
The depositor's hits bear a star; i = inactive; . = no result given; + = active, no number. Sampled rows, rich in hits. Any-hit rate of the full collection: about 1.6%.

SMILES | V-ATPase pH | NPR2 activator | Efflux pump mplx | Rce1 inhib | GC-A act | NSD2 inh | Yeast cmpd fluor | CaMdr1 efflux inh | CaCdr2 efflux inh | Cdr1 pump inh
CCOC(=O)c1ccc(CSc2nnc(N)s2)cc1 | -4.8 | -4.8 | 1.8* | i | 6.0 | 0.6 | 103.4 | -0.5 | 112.4 | 0.0
CCCOC(=O)c1ccc(NC(=O)C2C3CCC(C3)C2C(=O)O)cc1 (stereo not given) | -1.6 | 3.4 | 15.2* | i | -0.9 | -1.1 | 104.6 | 0.1 | 101.8 | -0.1
O=C1C(Cc2ccccc2)Nc2ncnc(N3CCN(c4ccccc4)CC3)c2N1Cc1ccc(Br)cc1 (stereo not given) | -3.8 | -5.3 | 81.7* | . | -2.2 | . | 110.0 | 56.2* | 111.6 | 76.3*
O=C(Nc1cc(Cl)ccc1-n1cncn1)c1cc(F)cc(F)c1 | -2.4 | -0.2 | 0.1 | i | -2.4 | 0.3 | . | . | . | .
Cc1ccc(C(C(=O)NC2CCCC2)N(C(=O)CCC(=O)Nc2cc(C)on2)c2ccccc2)cc1 (stereo not given) | -6.0 | -2.9 | -0.1 | i | -3.0 | -2.1 | 110.1 | 0.4 | 122.6 | 0.5
COc1ccc(-n2c(SC/C=C/c3ccccc3)nnc2-c2cccs2)cc1 | . | -5.1 | . | . | -15.8 | -6.8 | . | . | . | .
CCn1c(SCC(O)c2ccccc2)nnc1-c1ccccc1 (stereo not given) | 3.3 | 4.7 | 0.1 | i | -4.2 | -1.7 | . | . | . | .
CCOc1cc(/C=C2\SC(=Nc3ccc(F)cc3)N(c3ccc(F)cc3)C2=O)ccc1OCC(=O)O | . | . | -0.4 | . | . | . | . | . | . | .
COc1cccc(-c2nnc3n2N=C(c2ccc(Cl)cc2)CS3)c1 | . | 12.8 | . | . | 13.7 | -11.8 | . | . | . | .
O=C(Oc1ccc(/C=N/NC(=O)c2ccccn2)cc1)c1ccc(Br)cc1 | 3.6 | 0.4 | 7.2* | i | 6.5 | -2.8 | 101.1 | -0.1 | 102.2 | 0.0
c1ccc(C(c2ccccc2)c2noc(CN3CCC(c4ccncc4)CC3)n2)cc1 | -4.2 | -2.7 | 5.2* | i | -6.3 | 1.0 | 85.5 | 0.0 | 86.9 | -0.2
O=C1OCCN1C(=O)[C@H]1[C@H](c2ccc(F)cc2)C(c2cccc(Cl)c2)=NN1c1ccccc1 | 0.8 | -9.4 | 1.4* | . | -9.3 | . | 110.0 | 0.0 | 97.5 | 0.0
Nc1ncnc2c1nc(N1CCCCC1)n2[C@@H]1O[C@H](CO)[C@@H](O)[C@H]1O | 4.0 | 6.2 | 2.3* | . | 1.4 | . | 104.5 | -0.1 | 91.9 | 0.0
CC1(C)CC(=O)C=C(Nc2ccccc2NC(=O)c2cccc(F)c2F)C1 | . | 3.3 | . | . | -2.1 | 15.0 | . | . | . | .
O=C1/C(=C\c2ccc(O)cc2)SC(=S)N1/N=C/c1ccc(O)cc1 | 1.3 | -4.7 | 0.2 | i | -3.8 | 12.0 | 96.6 | -0.3 | 106.3 | 0.0
COc1ccc(C(=O)N2CC(=O)N(CCc3ccccc3)C(=O)C2)cc1OC | 2.2 | 2.0 | -0.2 | i | 3.2 | -0.5 | . | . | . | .
CC1CCN(C(=O)c2ccc(NS(C)(=O)=O)cc2)CC1 | 1.4 | 5.5 | 0.6* | i | 0.1 | -1.9 | 99.0 | -0.3 | 107.2 | -0.1
COc1ccccc1NC(=O)C1=C(C)N(c2ccccc2)C(=S)NC1c1cccc(C(F)(F)F)c1 (stereo not given) | 5.1 | -3.5 | 0.1 | i | -8.7 | -0.4 | . | . | . | .
Cc1ccc(S(=O)(=O)Cn2nnnc2C(CC(C)C)N2CCN(c3ccccc3)CC2)cc1 (stereo not given) | 1.0 | -0.1 | 0.9* | i | 5.2 | -0.3 | 107.2 | -0.1 | 107.2 | 0.0
CC(C)N1CCCCC(NC(=O)c2ccc(Cl)cc2Cl)C1=O (stereo not given) | . | -2.3 | . | . | 2.5 | 24.4 | . | . | . | .
O=C(NNC1CC(=O)N(c2ccccc2)C1=O)c1ccco1 (stereo not given) | 4.6 | 3.1 | -0.1 | i | 0.2 | -1.3 | . | . | . | .
O=C(Nc1nc2cc3c(cc2s1)OCO3)c1cccc(N2C(=O)CCC2=O)c1 | -3.0 | 3.4 | 0.0 | i | 39.8 | 1.4 | . | . | . | .
CC(=O)CC[C@@H]1CC[C@]2(CCCN(S(=O)(=O)C3CCCCC3)C2)O1 | . | 0.8 | . | . | 4.8 | . | . | . | . | .
Nn1c(SCc2ccc([N+](=O)[O-])cc2)nnc1-c1n[nH]c2c1CCC2 | . | -12.3 | . | . | -2.5 | -3.2 | . | . | . | .
Cc1ccc(S(=O)(=O)/N=C2/NC(=O)/C(=C\c3ccccc3)S2)cc1 | -3.8 | -2.0 | -0.6 | . | 1.9 | 15.9 | . | . | . | .
SMILES | V-ATPase pH | NPR2 activator | Efflux pump mplx | Rce1 inhib | GC-A act | NSD2 inh | Yeast cmpd fluor | CaMdr1 efflux inh | CaCdr2 efflux inh | Cdr1 pump inh
Cc1ccc(-n2nc3c(=O)n(CC(=O)NCc4ccc(C)o4)nc(C)c3c2C)cc1 | 1.9 | -2.0 | 0.1 | i | -0.9 | -1.3 | . | . | . | .
COc1cccc(C2CC(c3ccccc3)=NN2S(=O)(=O)c2ccc(C)cc2)c1OC (stereo not given) | 5.6 | -0.9 | 1.4* | i | 3.4 | -1.4 | 105.0 | -0.2 | 122.6 | 0.2
CCCC[C@H]1C2CC(OC(=O)Nc3ccccc3)C(C2)[C@H]2CCCCN21 (stereo not given in full) | . | -0.2 | . | . | 1.9 | . | . | . | . | .
O=C(CSc1nc2ccccc2c(=O)n1-c1ccc(F)cc1F)Nc1ccc(N2CCOCC2)cc1 | 5.2 | 0.1 | 18.9* | i | 5.1 | 1.9 | 104.5 | -0.2 | 122.6 | 0.1
CCN(C(=O)COC(=O)c1cc(S(=O)(=O)N2CCOCC2)c(Cl)cc1Cl)C1CCS(=O)(=O)C1 (stereo not given) | 0.6 | 1.6 | 0.9* | i | 0.1 | 9.4 | 107.8 | 0.0 | 87.3 | -0.1
N/C(=N\OC(=O)Cc1cccc2ccccc12)c1ccccn1 | 0.0 | -3.2 | 1.2* | i | 1.7 | 13.5 | 108.6 | -0.3 | 109.4 | -0.1
O=C(c1cc(Cl)cc(Cl)c1)N1CC[C@H]2[C@H](CCCN2Cc2cc(F)cc(F)c2)C1 | . | 0.2 | . | . | -4.3 | . | . | . | . | .
Cc1ccc(-n2c(SCC(=O)Nc3ccc(N4CCOCC4)cc3)nc3ccccc3c2=O)cc1 | 0.6 | 1.9 | 9.6* | i | 0.1 | 0.3 | 104.5 | 0.0 | 122.6 | 0.0
CCOc1ccc(OCC)c(NS(=O)(=O)c2ccc3c(c2)CCN3C(=O)C2CCC2)c1 | 2.0 | -1.6 | -0.2 | i | -1.1 | 30.4 | 108.3 | 0.0 | 114.1 | -0.3
CC(=O)c1cccc(NC(=O)CCC(=O)c2ccc(F)cc2)c1 | 1.3 | -3.8 | . | i | -4.5 | 4.8 | . | . | . | .
CCSc1cc(N2CCCC2)nc(-c2ccc(F)cc2)n1 | 2.1 | -3.9 | -0.1 | i | -7.5 | -2.3 | 90.8 | -0.2 | 86.9 | -0.1
C/C(=N\NC(=O)CCCNc1ccccc1)c1ccncc1 | 1.6 | -5.5 | 1.1* | i | -5.6 | -0.9 | 96.6 | -0.1 | 106.3 | -0.1

High-throughput results deposited in PubChem by several laboratories.
